PubChem BioAssay
Active and inactive are the calls of the source. Unless noted, the rule behind the calls is not given here.

Assays:
[1] = HepG2 liver cancer cell viability effects, profiling panel, resazurin fluorescence, 24 h, PK04 Diversity Set (AID 1172); details: higher = more signal
[2] = basal S. cerevisiae growth modulation, no modifier, primary screen, OD600, strain BY4716, 24 h, basal condition (AID 1173); details: OD600, 24 h, higher = more signal, called active from +8 up or from −8 down
[3] = MM1S myeloma cell viability, profiling panel, resazurin fluorescence, basal, 24 h, PK04 Diversity Set (AID 1174); details: higher = more signal, called active from +8 up or from −8 down;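 note: MM1S multiple myeloma cell line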
[4] = target: Dihydroorotate dehydrogenase (quinone), mitochondrial (Plasmodium falciparum (isolate 3D7)) (UniProt Q08210); experiment: PfDHODH enzyme inhibitors, primary screen, biochemical, C-terminal His tag, absorbance 600 nm (AID 1175); details: DCIP absorbance 600 nm, higher = more signal, called active from +8 up or from −8 down;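 note: recombinant parasite enzyme with a five histidine tag at its C terminus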
Chain of Dihydroorotate dehydrogenase (quinone), mitochondrial (Plasmodium falciparum (isolate 3D7)) (Q08210 whole entry, looked up): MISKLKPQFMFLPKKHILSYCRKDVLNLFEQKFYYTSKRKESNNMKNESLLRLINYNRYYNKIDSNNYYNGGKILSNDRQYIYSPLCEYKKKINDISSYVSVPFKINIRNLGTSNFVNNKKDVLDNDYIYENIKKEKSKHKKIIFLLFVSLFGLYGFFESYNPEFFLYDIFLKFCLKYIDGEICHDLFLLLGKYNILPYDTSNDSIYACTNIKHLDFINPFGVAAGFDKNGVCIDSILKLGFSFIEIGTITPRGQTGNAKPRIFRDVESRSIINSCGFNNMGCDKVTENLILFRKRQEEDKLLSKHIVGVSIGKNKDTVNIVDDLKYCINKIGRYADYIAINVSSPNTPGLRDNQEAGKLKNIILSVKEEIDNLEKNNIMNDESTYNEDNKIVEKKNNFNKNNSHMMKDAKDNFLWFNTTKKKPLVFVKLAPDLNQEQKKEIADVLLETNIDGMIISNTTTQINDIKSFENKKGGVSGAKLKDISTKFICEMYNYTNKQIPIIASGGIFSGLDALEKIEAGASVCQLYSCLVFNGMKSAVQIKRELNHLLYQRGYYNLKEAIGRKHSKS

[5] = P. aeruginosa biofilm formation inhibitors, primary screen, strain PAO1, LB-PBS medium, absorbance 600 nm (AID 1176); details: P. aeruginosa PAO1 growth/biofilm, A600, 12 h; higher = more signal
[6] = S. cerevisiae RM11-1a growth modifiers, primary screen, strain RM11-1a, OD600, basal, 24 h (AID 1177); details: OD600, 24 h, higher = more signal, called active from +8 up or from −8 down;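 note: cultures grown under basal conditions with no added stressor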
[7] = E. coli acrAB mutant growth effects, primary screen, E. coli filamentation inducers, strain DRC39, OD650, 24 h (AID 1178); details: higher = more signal, called active from +8 up or from −8 down;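 note: growth measured as culture turbidity by optical density at 650 nm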
[8] = E. coli acrAB mutant growth effects, primary screen, E. coli filamentation inducers, strain DRC39, OD650, 48 h (AID 1179);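 note: screen aims at cell division blockers that make cells filament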; details: E. coli DRC39 delta-acrAB growth, higher = more signal, called active from +8 up or from −8 down
[9] = RPMI8226 myeloma cell viability, profiling panel, resazurin fluorescence, basal, 24 h, PK04 Diversity Set (AID 1180); details: higher = more signal;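 note: RPMI8826 multiple myeloma cell line at 5000 cells per well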
[10] = target: E3 ubiquitin-protein ligase XIAP (Homo sapiens) (UniProt P98170); experiment: XIAP binders, primary screen, biophysical, small-molecule microarray, fluorescence 635 nm (AID 1181); details: small-molecule microarray binding, higher = more signal;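 note: score merges 667 nm emission and signal to noise over triplicate slides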
Chain of E3 ubiquitin-protein ligase XIAP (Homo sapiens) (P98170 whole entry, looked up): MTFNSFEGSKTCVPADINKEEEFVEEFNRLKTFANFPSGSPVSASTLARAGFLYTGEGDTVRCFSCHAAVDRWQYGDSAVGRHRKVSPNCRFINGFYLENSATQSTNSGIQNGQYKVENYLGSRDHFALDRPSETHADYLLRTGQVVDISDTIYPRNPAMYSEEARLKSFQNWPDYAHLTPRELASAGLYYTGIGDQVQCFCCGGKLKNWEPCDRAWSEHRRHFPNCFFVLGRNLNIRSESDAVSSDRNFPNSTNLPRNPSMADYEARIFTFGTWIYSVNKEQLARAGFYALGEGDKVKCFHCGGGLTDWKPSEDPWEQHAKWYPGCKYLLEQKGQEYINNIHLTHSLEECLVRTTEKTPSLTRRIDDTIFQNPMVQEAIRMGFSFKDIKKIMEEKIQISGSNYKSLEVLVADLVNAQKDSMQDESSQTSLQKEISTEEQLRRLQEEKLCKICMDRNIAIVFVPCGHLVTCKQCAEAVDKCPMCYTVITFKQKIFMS

[11] = system: XIP peptide (Xip251-270) binding; experiment: small-molecule binders of XIP peptide, primary screen, biochemical, small-molecule microarray, fluorescence 635/667 nm, 0.1 µg/mL protein (AID 1182); details: fluorescent protein binding, 635 nm, higher = more signal, called active from +8 up or from −8 down
XIP peptide (Xip251-270) = experiment: small-molecule binders of XIP peptide, primary screen, biochemical, small-molecule microarray, fluorescence 635/667 nm, 0.5 µg/mL protein (AID 1183); details: small-molecule microarray binding, fluorescence 635 nm; higher = more signal
[12] = Plasmodium falciparum growth inhibition, primary screen, strain 3D7, DAPI fluorescence, 100 nL (AID 1184);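 note: parasites grown inside human red blood cells in medium with human serum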; details: P. falciparum 3D7 growth, 3 d, higher = more signal
[13] = target: Homeobox protein Hox-A13 (Mus musculus) (UniProt Q62424); experiment: inhibitors of HoxA13-DNA binding, primary screen, biochemical, fluorescence polarization, labeled oligonucleotide (AID 1185); details: 15 min, higher = more signal, called active from +8 up or from −8 down
Chain of Homeobox protein Hox-A13 (Mus musculus) (Q62424 whole entry, looked up): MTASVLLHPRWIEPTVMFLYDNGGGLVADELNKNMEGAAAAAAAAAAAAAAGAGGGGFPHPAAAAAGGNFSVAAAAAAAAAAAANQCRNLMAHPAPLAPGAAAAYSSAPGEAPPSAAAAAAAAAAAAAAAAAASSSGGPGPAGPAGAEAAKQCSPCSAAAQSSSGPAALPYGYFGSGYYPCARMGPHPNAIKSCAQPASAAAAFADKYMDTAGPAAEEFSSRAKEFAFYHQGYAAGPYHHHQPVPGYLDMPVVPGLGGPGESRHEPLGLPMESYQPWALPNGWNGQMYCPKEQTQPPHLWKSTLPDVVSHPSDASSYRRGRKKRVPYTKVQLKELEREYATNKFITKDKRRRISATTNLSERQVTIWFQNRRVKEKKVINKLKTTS

[14] = inhibitors of hydroxyurea-induced Chk1 phosphorylation, primary screen, imaging, HeLa, phospho-Chk1 antibody, percent positive cells (AID 1186); details: hydroxyurea-induced phospho-Chk1 immunofluorescence imaging, higher = more signal
[15] = inhibitors of hydroxyurea-induced Chk1 phosphorylation, primary screen, imaging, HeLa, phospho-Chk1 nuclear intensity (AID 1187); details: hydroxyurea-induced phospho-Chk1 immunofluorescence imaging, higher = more signal

| SMILES | z-score [1] | z-score [2] | z-score [3] | composite z-score [4] | z-score [5] | z-score [6] | z-score [7] | z-score [8] | z-score [9] | composite z-score [10] | composite z-score [11] | composite z-score (XIP peptide (Xip251-270)) | z-score [12] | z-score [13] | z-score [14] | z-score [15] |
| --- | --- | --- | --- | --- | --- | --- | --- | --- | --- | --- | --- | --- | --- | --- | --- | --- |
| C[C@@]1([C@@H](NC(=O)c2ccc(-c3ccccc3)cc2)c2ccc(Cl)cc2)C[C@H]1C1CCCCC1 | -0.953 | 1.52 (inactive) | -2.24 (inactive) | -0.0475 (inactive) | -0.195 (inactive) | 2 (inactive) | -0.325 (inactive) | -0.561 (inactive) | -6.37 | 0.119 | -0.223 (inactive) | 0.492 | -0.311 | -2.06 (inactive) | -0.273 (inactive) | 0.861 (inactive) |
| COC(=O)C(CC#Cc1ccc2c(c1)[C@]1(C(=O)N2)[C@H](C(=O)Nc2nc3ccccc3s2)[C@H]2C(=O)O[C@H](c3ccccc3)[C@H](c3ccccc3)N2[C@@H]1c1ccc(O)cc1)C(=O)OC | 0.793 | -0.0312 (inactive) | 0.792 (inactive) | -0.72 (inactive) | 1.23 (inactive) | 0.698 (inactive) | -0.0857 (inactive) | -0.169 (inactive) | -2 | 0.208 | 0.297 (inactive) | 0.794 | -1.89 | -0.424 (inactive) | -0.558 (inactive) | -1.09 (inactive) |
| COC(=O)[C@@]1(Cc2ccc(OC)cc2)[C@@H]2C(=CC(=O)[C@H]2CC(=O)C(=O)N2CCCC2)CN1C(=O)c1ccccc1 | 1.82 | 1.1 (inactive) | -0.846 (inactive) | 1.7 (inactive) | -0.374 (inactive) | 0.423 (inactive) | -0.0187 (inactive) | 0.798 (inactive) | -0.663 | -0.0118 | -0.406 (inactive) | 0.161 | -0.918 | -2.39 (inactive) | -0.0101 (inactive) | -0.277 (inactive) |
| COCCCNC(=O)[C@]1(CCC(=O)OC(C)(C)C)N=C(c2ccc(OCCCO)cc2)O[C@@H]1c1ccccc1CN=[N+]=[N-] | 0.49 | -0.199 (inactive) | -0.123 (inactive) | 0.249 (inactive) | 1.56 (inactive) | -0.123 (inactive) | 0.323 (inactive) | -0.187 (inactive) | -0.0741 | 0.23 | -0.0552 (inactive) | 0.848 | -2.08 | -6.66 (inactive) | -0.113 (inactive) | -0.534 (inactive) |
| C=C[C@H](CO)NS(=O)(=O)c1ccc(Br)cc1 | 0.578 | 0.0356 (inactive) | 0.44 (inactive) | -1.05 (inactive) | -0.621 (inactive) | 0.34 (inactive) | 0.328 (inactive) | 0.276 (inactive) | 0.0112 | -0.0559 | -0.365 (inactive) | 0.242 | 0.843 | 0.205 (inactive) | -0.462 (inactive) | -0.458 (inactive) |
| CCOC(=O)C[C@H]1[C@H](OC(=O)c2ccc(C(=O)c3ccccc3)cc2)[C@@H](NC(=O)c2ccccc2)c2cc(OCCCO)ccc2N1C(=O)c1ccc2ccccc2n1 | -0.524 | 0.47 (inactive) | -0.145 (inactive) | -0.0918 (inactive) | 0.207 (inactive) | -0.0205 (inactive) | -0.674 (inactive) | -0.374 (inactive) | -0.0826 | 0.0997 | 0.0933 (inactive) | 0.0113 | -1.43 | -3.02 (inactive) | 0.193 (inactive) | -0.363 (inactive) |
| CC1CC/C=C\[C@H]2OC34C=CCN(C(C)(C)C)C(=O)[C@H]3N(CCO)C(=O)[C@@H]4C2C(=O)O1 (some centres undefined) | 0.488 | -0.68 (inactive) | -0.0542 (inactive) | -0.0848 (inactive) | 0.22 (inactive) | -0.546 (inactive) | -0.344 (inactive) | -0.519 (inactive) | -0.138 | -0.309 | -0.892 (inactive) | 0.833 | -0.162 | -5.01 (inactive) | -0.878 (inactive) | -0.798 (inactive) |
| O=C(c1ccccc1)N1C(=O)[C@]2(COC(c3ccc(OCCCO)cc3)=N2)Cc2ccccc21 | 0.0993 | -1.67 (inactive) | -1.96 (inactive) | 0.201 (inactive) | 0.95 (inactive) | 0.349 (inactive) | 0.107 (inactive) | -0.26 (inactive) | -1.24 | 0.0479 | 0.819 (inactive) | 0.908 | -2.14 | -5.86 (inactive) | -0.255 (inactive) | -0.361 (inactive) |
| CN(C)C(=O)[C@]1(Cc2ccccc2N=[N+]=[N-])N=C(c2ccc(OCCCO)cc2)O[C@@H]1c1ccccc1N=[N+]=[N-] | -1.08 | -1.57 (inactive) | -2.65 (inactive) | -0.828 (inactive) | 0.438 (inactive) | 0.667 (inactive) | 1.01 (inactive) | 2.07 (inactive) | -3.87 | -0.178 | 1.31 (inactive) | 0.799 | -2.22 | -3.63 (inactive) | -1.13 (inactive) | -1.55 (inactive) |
